Laboratory results from PubChem BioAssay (Tox21).
Results filed as inconclusive are left out. Calls of active or inactive are those of the source. Unless noted, the call rests on the fitted dose curve; in most records, active means well fitted curve in the direction sought with a large enough effect in the repeat runs; inconclusive means weak or mixed curves; inactive means no such curve, though single readings can be large; an effect the other way counts as inactive or inconclusive.

Experiments:
[1] = A CellTox Green Cytotoxicity Assay to monitor cytotoxicity in HepG2 cells - 8 hour (AID 1224890); further: nearly all actives have a fitted effect of over 45% in size
Procedure, shortened: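 Using 1536-well format, dye-containing HepG2 suspension was seeded, allowed 5 h at 37 C/5% CO2, dosed by pintool with compounds, positive and negative controls, and imaged for fluorescence across 40 h.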

[2] = qHTS assay to identify small molecule antagonists of the estrogen receptor alpha (ER-alpha) signaling pathway using the BG1 cell line in the presence of 0.1 nM 17-beta-estradiol - cell viability counter screen (AID 1259241); further: nearly all actives have a fitted effect of over 40% in size
Procedure, shortened: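 VM7Luc4E2 cells (endogenous full-length ER-alpha, 4xERE-luciferase), cultured 5 days in charcoal-stripped serum, exposed to compounds with 0.1 nM 17beta-estradiol (final) for 22 hr at 37C. Viability read in same wells as live-cell protease fluorescence after 30 min.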

[3] = qHTS assay to identify small molecule antagonists of the androgen receptor (AR) signaling pathway using the MDA cell line in the presence of 0.5 nM R1881 - cell viability counter screen (AID 1259242); further: nearly all actives have a fitted effect of over 45% in size
Procedure, shortened: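 Viability of MDA-kb2 cells was multiplexed with the luciferase AR readout; after 16 hr with compounds and R1881 at 0.5 nM final, CellTiter-Fluor fluorescence was recorded.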

[4] = target: Androgen receptor (Homo sapiens) (UniProt P10275); experiment: qHTS assay to identify small molecule antagonists of the androgen receptor (AR) signaling pathway using the MDA cell line in the presence of 0.5 nM R1881 (AID 1259243); further: nearly all actives have a fitted effect of over 50% in size; further: potency means the concentration at half of the fitted maximal effect
Chain of Androgen receptor (Homo sapiens) (P10275 whole entry, looked up): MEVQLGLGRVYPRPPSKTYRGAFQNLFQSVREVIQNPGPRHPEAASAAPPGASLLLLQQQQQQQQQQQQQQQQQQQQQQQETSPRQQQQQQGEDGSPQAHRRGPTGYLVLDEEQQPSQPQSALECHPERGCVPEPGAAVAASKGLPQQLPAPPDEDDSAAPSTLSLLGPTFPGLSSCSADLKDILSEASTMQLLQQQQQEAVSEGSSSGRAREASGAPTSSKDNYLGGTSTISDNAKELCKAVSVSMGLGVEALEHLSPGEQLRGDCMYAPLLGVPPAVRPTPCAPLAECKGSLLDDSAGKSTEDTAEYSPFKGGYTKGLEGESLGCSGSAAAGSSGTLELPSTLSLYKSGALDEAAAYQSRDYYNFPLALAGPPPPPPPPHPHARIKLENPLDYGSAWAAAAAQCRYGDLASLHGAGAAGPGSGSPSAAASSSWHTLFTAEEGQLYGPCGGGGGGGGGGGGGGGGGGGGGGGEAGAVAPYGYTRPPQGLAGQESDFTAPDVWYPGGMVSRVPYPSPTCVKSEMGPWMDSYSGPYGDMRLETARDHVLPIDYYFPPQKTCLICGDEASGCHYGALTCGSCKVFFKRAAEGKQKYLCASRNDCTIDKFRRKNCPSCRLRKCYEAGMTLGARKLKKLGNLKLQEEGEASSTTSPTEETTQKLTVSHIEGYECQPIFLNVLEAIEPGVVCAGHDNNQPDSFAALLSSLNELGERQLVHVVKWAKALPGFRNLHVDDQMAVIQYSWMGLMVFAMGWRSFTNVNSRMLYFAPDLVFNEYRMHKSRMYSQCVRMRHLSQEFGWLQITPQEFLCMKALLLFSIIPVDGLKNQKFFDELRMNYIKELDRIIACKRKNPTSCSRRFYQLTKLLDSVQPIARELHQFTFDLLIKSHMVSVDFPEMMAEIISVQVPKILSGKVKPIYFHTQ
Procedure, shortened: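 Reporter cells cultured without CO2 receive test chemicals, then 0.5 nM R1881 final; after 16 hr at 37C, ONE-Glo is added and light output recorded.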

[5] = target: Estrogen receptor (Homo sapiens) (UniProt P03372); experiment: qHTS assay to identify small molecule antagonists of the estrogen receptor alpha (ER-alpha) signaling pathway using the BG1 cell line in the presence of 0.1 nM 17-beta-estradiol (AID 1259244); further: nearly all actives have a fitted effect of over 50% in size; further: potency means the concentration at half of the fitted maximal effect
Chain of Estrogen receptor (Homo sapiens) (P03372 whole entry, looked up): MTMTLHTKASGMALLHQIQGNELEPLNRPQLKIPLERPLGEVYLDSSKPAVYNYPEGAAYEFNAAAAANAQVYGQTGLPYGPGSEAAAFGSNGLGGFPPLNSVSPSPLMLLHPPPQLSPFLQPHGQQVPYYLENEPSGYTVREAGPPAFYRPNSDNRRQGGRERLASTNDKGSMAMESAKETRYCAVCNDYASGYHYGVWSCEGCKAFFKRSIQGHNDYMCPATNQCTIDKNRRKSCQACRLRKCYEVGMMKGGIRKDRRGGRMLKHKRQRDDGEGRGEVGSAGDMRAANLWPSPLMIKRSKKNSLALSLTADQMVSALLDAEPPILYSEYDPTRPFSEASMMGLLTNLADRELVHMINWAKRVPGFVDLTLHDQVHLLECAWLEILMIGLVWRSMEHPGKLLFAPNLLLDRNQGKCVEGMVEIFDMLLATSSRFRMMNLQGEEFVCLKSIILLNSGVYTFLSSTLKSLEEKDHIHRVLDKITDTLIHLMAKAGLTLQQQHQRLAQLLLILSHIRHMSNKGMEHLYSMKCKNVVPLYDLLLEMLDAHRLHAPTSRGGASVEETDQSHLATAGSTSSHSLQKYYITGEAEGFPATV
Procedure, shortened: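 Estradiol at 0.1 nM (final) stimulates the endogenous ER-alpha of VM7Luc4E2 cells carrying an ERE-driven luciferase; compounds are co-incubated 22 h at 37C and luciferase output quantified by luminescence.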

[6] = qHTS assay to identify small molecule phospholipidosis (PLD) inducers (AID 1259344; active means well fitted curve in the direction sought with a large enough effect; an effect the other way counts as inactive or inconclusive)
Procedure, shortened: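 HepG2 cells grown on collagen I take up LipidTOX Red while exposed to compound for 24 h; after fixation they are imaged at 20x and pit metrics are extracted.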

[7] = qHTS assay to identify small molecule HDAC inhibitors (AID 1259364);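 further: wild-type HCT-116 cells with endogenous class I/II HDAC activity; top concentration of the series differs between compounds; nearly all actives have a fitted effect of over 45% in size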
Procedure, shortened: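 Read-out: luminescence of HDAC-Glo I/II reagent, 30 min RT, reflecting class I/II deacetylase activity in whole HCT-116 cells pre-exposed 2 h to DMSO-dissolved compounds.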

[8] = qHTS assay to identify small molecule HDAC inhibitors - cell viability counter screen (AID 1259365); further: series mostly up to about 92 µM; nearly all actives have a fitted effect of over 50% in size
Procedure, shortened: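 Wild-type HCT-116 cells, 1,500/well, cultured overnight, then compound-treated 2 h at 37 C. Viability measured as ATP luminescence with CellTiter-Glo after 30 min at room temperature.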

[9] = qHTS assay to identify small molecule agonists of the sonic hedgehog signaling (Shh) pathway - cell viability counter screen (AID 1259366); further: nearly all actives have a fitted effect of over 50% in size
Procedure, shortened: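 NIH/3T3-derived Gli1-Luc reporter cells, 2,000 per well, received compound after 4 h and were treated about 23 h at 37C. Viability measured in the same wells by CellTiter-Fluor fluorescence after 1 h.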

[10] = qHTS assay to identify small molecule antagonists of the sonic hedgehog signaling (Shh) pathway - cell viability counter screen (AID 1259367); further: nearly all actives have a fitted effect of over 55% in size
Procedure, shortened: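 After a 4 hr settling period, 3T3 Gli1-Luc cells were treated with DMSO-dissolved chemicals and conditioned medium, kept 24 hr at 37C in 5% CO2, and assayed for viability by CellTiter-Fluor fluorescence following 1 hr reagent incubation.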

[11] = qHTS assay to identify small molecule agonists of the sonic hedgehog signaling (Shh) pathway (AID 1259368; calls by dose curve;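 further: NIH/3T3-derived 3T3Gli1-Luc cells carrying a stable Gli1-driven firefly luciferase reporter; series mostly up to about 92 µM; nearly all actives have a fitted effect of over 15% in size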)
Procedure, shortened: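 A Gli1 transcriptional response element controlled firefly luciferase in 3T3Gli1-Luc cells. Compounds and a positive control were added 4 hr after plating, and cells were incubated a further 24 hr at 37 C before luminescence detection.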

[12] = qHTS assay to identify small molecule antagonists of the sonic hedgehog signaling (Shh) pathway (AID 1259369; calls by dose curve; further: nearly all actives have a fitted effect of over 45% in size)
Procedure, shortened: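 For antagonist detection, the reporter line received test compounds together with conditioned medium, incubated 24hr at 37 C, 5% CO2, then luminescence was recorded following 30min room-temperature luciferase reagent incubation.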

[13] = target: Estrogen receptor beta (Homo sapiens) (UniProt Q92731); experiment: qHTS assay to identify small molecule agonists of the estrogen receptor beta (ER-beta) signaling pathway (AID 1259377; active means well fitted activation curve with a large enough effect in the signal ratio in the repeat runs, not every such curve was filed as active; the % refers to the signal ratio)
Chain of Estrogen receptor beta (Homo sapiens) (Q92731 whole entry, looked up): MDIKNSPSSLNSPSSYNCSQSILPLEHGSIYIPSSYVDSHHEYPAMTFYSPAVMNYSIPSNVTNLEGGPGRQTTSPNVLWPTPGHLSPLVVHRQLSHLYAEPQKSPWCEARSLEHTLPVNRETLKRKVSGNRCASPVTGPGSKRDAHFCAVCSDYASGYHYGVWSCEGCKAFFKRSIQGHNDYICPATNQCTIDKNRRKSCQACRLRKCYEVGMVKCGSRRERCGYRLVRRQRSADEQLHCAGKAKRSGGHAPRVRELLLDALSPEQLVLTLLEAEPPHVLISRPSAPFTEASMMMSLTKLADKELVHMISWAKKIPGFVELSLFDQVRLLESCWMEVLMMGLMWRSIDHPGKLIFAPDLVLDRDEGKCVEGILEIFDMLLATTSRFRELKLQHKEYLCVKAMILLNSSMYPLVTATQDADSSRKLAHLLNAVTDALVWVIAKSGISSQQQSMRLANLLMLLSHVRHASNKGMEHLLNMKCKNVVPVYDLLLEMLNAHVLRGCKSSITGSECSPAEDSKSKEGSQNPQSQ
Procedure, shortened: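 ER-beta-UAS-bla HEK293T cells in medium with 2% charcoal-stripped FBS were exposed to compounds for 16 h at 37C. Beta-lactamase reporter activity was read as fluorescence after 2 h with LiveBLAzer B/G FRET substrate at room temperature.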

[14] = target: Estrogen receptor beta (Homo sapiens) (UniProt Q92731); experiment: qHTS assay to identify small molecule antagonists of the estrogen receptor beta (ER-beta) signaling pathway (AID 1259378; active means well fitted inhibition curve with a large enough effect in the signal ratio in the repeat runs, not every such curve was filed as active; the % refers to the signal ratio)
Procedure, shortened: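 ER-beta-UAS-bla HEK293T (GripTite) cells in 2% charcoal-stripped FBS medium were preincubated 6 hr at 37C, dosed with compound, then stimulated with 1 nM E2 (final) for 16 hr; beta-lactamase reporter read by B/G FRET fluorescence after 2 hr substrate loading.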

[15] = qHTS assay to identify small molecule agonists of the androgen receptor (AR) signaling pathway in the presence of an antagonist - cell viability counter screen (AID 1259379);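 further: MDA-kb2 human breast cancer cells carrying an MMTV luciferase reporter; series mostly up to about 92 µM; nearly all actives have a fitted effect of over 25% in size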
Procedure, shortened: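 Seed MDA-kb2 at 3,000 cells/well; incubate 5 hr, 37C, 0% CO2. Add nilutamide to 3.0uM final, then pin compounds at 15 concentrations. Incubate 16 hr. Add CellTiter-Fluor at 15 hr, read fluorescence after 1 hr.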

[16] = qHTS assay to identify small molecule agonists of the estrogen receptor beta (ER-beta) signaling pathway - cell viability counter screen (AID 1259380); further: nearly all actives have a fitted effect of over 30% in size
Procedure, shortened: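 CellTiter-Glo read, 30 min RT, same wells as bla assay; cells ER-beta-UAS-bla HEK293T; 16 hr compound, 37C; medium 2% charcoal-stripped FBS.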

[17] = qHTS assay to identify small molecule antagonists of the estrogen receptor beta (ER-beta) signaling pathway - cell viability counter screen (AID 1259382); further: series mostly up to about 92 µM; nearly all actives have a fitted effect of over 55% in size
Procedure, shortened: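 In this multiplexed counter screen, cells were seeded at 2,000 per well in medium with 2% charcoal-stripped FBS and incubated 6 hr before compound and 1nM final E2 were added. Sixteen hours later, ATP-based luminescence reported viability.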

[18] = target: Estrogen receptor (Homo sapiens) (UniProt P03372); experiment: qHTS assay to identify small molecule agonists of the estrogen receptor alpha (ER-alpha) signaling pathway in the presence of an antagonist (AID 1259383; calls by dose curve; further: top concentration of the series differs between compounds; nearly all actives have a fitted effect of over 15% in size)
Procedure, shortened: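 Stably transfected VM7Luc4E2 reporter cells, kept 5 days in charcoal-stripped serum, received ICI-182,780 at 10.0nM final before compound addition. Following 22hr incubation at 37C and 5% CO2, luciferase signal was read by luminescence.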

[19] = qHTS assay to identify small molecule agonists or antagonists of the thyroid stimulating hormone receptor (TSHR) signaling pathway - wild type cell line counter screen (AID 1259384; calls by dose curve)
Procedure, shortened: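 Wild-type HEK293 cells were plated 18 h at 37 C/5% CO2, pin-dosed with compound plus Ro20-1724 medium, held 30 min at room temperature, then given cAMP-d2 and anti-cAMP-cryptate; fluorescence was read after 1 h. Fifteen concentrations, triplicate.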

[20] = target: Androgen receptor (Homo sapiens) (UniProt P10275); experiment: qHTS assay to identify small molecule agonists of the androgen receptor (AR) signaling pathway in the presence of an antagonist (AID 1259381; calls by dose curve; further: nearly all actives have a fitted effect of over 15% in size)
Procedure, shortened: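 Test compounds at 15 concentrations were incubated for 16hr with MDA-kb2 reporter cells in presence of 3.0uM nilutamide (final). Signal: ONE-Glo luciferase luminescence.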
On the % scale 0 is the no-effect control and ±100 the full control effect.

O=C(Nc1ccc(Cl)c(Cl)c1)C1CC1
inactive: outcome [1] | Potency [2] | outcome [3] | outcome [6] | Potency [7] | outcome [8] | Potency [9] | Potency [10] | outcome [11] | Potency [12] | Potency [13] | outcome [14] | Potency [15] | Potency [16] | outcome [17] | outcome [18] | outcome [19]
active: Potency [4] 5.96 µM | Potency [5] 26.6 µM

COCCOCCOCCOCCO
inactive: outcome [1] | Potency [2] | outcome [3] | Potency [4] | Potency [5] | Potency [7] | outcome [8] | Potency [9] | Potency [10] | outcome [11] | Potency [12] | Potency [13] | outcome [14] | Potency [15] | Potency [16] | outcome [17] | outcome [19]

Oc1cn2c(n1)Nc1ccc(Cl)c(Cl)c1C2
inactive: cytotoxicity increase [1] -5.9% [at 15.8 µM] | activity change, negative = cytotoxicity [2] 0.999% [at 19 µM] | viability change, negative = cytotoxic [3] 1.91% [at 19 µM] | activity, negative = inhibition [4] 16.6% [at 19 µM] | activity change, negative = inhibition [5] -26.8% [at 19 µM] | outcome [6] | activity change, negative = inhibition [7] -1.7% [at 19 µM] | activity change, negative = cytotoxicity [8] 1.3% [at 19 µM] | viability change, negative = cytotoxic [9] 3.75% [at 19 µM] | viability change, negative = cytotoxic [10] -4.16% [at 19 µM] | activity change [11] -0.534% [at 18.9 µM] | activity change, negative = inhibition [12] -20% [at 19 µM] | activation [13] -3.28% [at 19 µM] | activity, negative = inhibition [14] 0.533% [at 19 µM] | activity change, negative = cytotoxicity [15] 0.214% [at 19 µM] | activity change, negative = cytotoxicity [16] 8.72% [at 19 µM] | activation [20] 1.01% [at 19 µM] | activity change, negative = cytotoxicity [17] 4.54% [at 19 µM] | cAMP activity change [19] -0.126% [at 18.9 µM]

CC(C)=O
inactive: outcome [1] | Potency [2] | outcome [3] | Potency [4] | Potency [5] | outcome [6] | Potency [7] | outcome [8] | Potency [9] | Potency [10] | outcome [11] | Potency [12] | Potency [13] | outcome [14] | Potency [15] | Potency [16] | Potency [20] | outcome [17] | outcome [18] | outcome [19]

CCCCOC(=O)c1ccccc1
inactive: outcome [1] | Potency [2] | outcome [3] | Potency [4] | Potency [5] | Potency [7] | outcome [8] | Potency [9] | Potency [10] | outcome [11] | Potency [15] | Potency [16] | outcome [17] | outcome [19]

COCCc1ccc(OCC2CO2)cc1 (stereo unspecified)
inactive: outcome [1] | Potency [2] | outcome [3] | Potency [4] | Potency [5] | Potency [7] | outcome [8] | Potency [9] | Potency [10] | outcome [11] | Potency [12] | Potency [13] | outcome [14] | Potency [15] | Potency [16] | outcome [17] | outcome [18] | outcome [19]

CNC(=O)[C@H]1O[C@@H](n2cnc3c(NCc4cc(Cl)ccc4OCc4cc(C)no4)ncnc32)[C@H](O)[C@@H]1N
inactive: outcome [1] | Potency [2] | outcome [3] | Potency [4] | Potency [5] | Potency [7] | outcome [8] | Potency [9] | Potency [10] | outcome [11] | Potency [12] | Potency [13] | outcome [14] | Potency [15] | Potency [16] | Potency [20] | outcome [17] | outcome [18] | outcome [19]

Cc1cc(C(C)(C)C)c(O)c(C)c1CC1=NCCN1
inactive: outcome [1] | Potency [2] | outcome [3] | Potency [4] | Potency [5] | outcome [6] | Potency [7] | outcome [8] | Potency [9] | Potency [10] | outcome [11] | Potency [12] | Potency [13] | outcome [14] | Potency [15] | Potency [16] | outcome [17] | outcome [18] | outcome [19]

CCOC(=O)c1ncn2c1CN(C)C(=O)c1cc(F)ccc1-2
inactive: outcome [1] | Potency [2] | outcome [3] | Potency [4] | Potency [5] | outcome [6] | Potency [7] | outcome [8] | Potency [9] | Potency [10] | outcome [11] | Potency [12] | Potency [15] | Potency [16] | outcome [17] | outcome [18] | outcome [19]

CC(C)(C)c1nnc(NS(=O)(=O)c2ccc(N)cc2)s1
inactive: outcome [1] | Potency [2] | outcome [3] | Potency [4] | Potency [5] | Potency [7] | outcome [8] | Potency [9] | Potency [10] | outcome [11] | Potency [12] | Potency [13] | outcome [14] | Potency [15] | Potency [16] | outcome [17] | outcome [18] | outcome [19]

CC(C(=O)O)c1ccc2c(c1)CC(=O)c1ccccc1S2 (stereo unspecified)
inactive: outcome [1] | Potency [2] | outcome [3] | Potency [4] | Potency [5] | outcome [6] | Potency [7] | outcome [8] | Potency [9] | Potency [10] | outcome [11] | Potency [12] | Potency [15] | Potency [16] | outcome [17] | outcome [18] | outcome [19]

C=C(C)C1CCC(C)(O)CC1 (stereo unspecified)
inactive: outcome [1] | Potency [2] | outcome [3] | Potency [4] | Potency [5] | Potency [7] | outcome [8] | Potency [9] | Potency [10] | outcome [11] | Potency [13] | outcome [14] | Potency [15] | Potency [16] | outcome [17] | outcome [18] | outcome [19]

CC(C)NCC(O)COc1ccc(COCCOC(C)C)cc1 (stereo unspecified)
inactive: outcome [1] | Potency [2] | outcome [3] | Potency [4] | Potency [5] | outcome [6] | Potency [7] | outcome [8] | Potency [9] | Potency [10] | outcome [11] | Potency [12] | Potency [13] | outcome [14] | Potency [15] | Potency [16] | outcome [17] | outcome [18] | outcome [19]

CC(C)(C)NC(N)=O
inactive: outcome [1] | Potency [2] | outcome [3] | Potency [4] | Potency [5] | Potency [7] | outcome [8] | Potency [9] | Potency [10] | outcome [11] | Potency [12] | Potency [13] | outcome [14] | Potency [15] | Potency [16] | outcome [17] | outcome [18] | outcome [19]
